Read-out in assay [1]: Pyruvate Dehydrogenase Kinase 4 (PDK4), PDK4 (gene 5166)
Kind of assay: LTEA_HepaRG_PDK4: Life Technologies and Expression Analysis (LTEA) Assay for Pyruvate Dehydrogenase Kinase 4 (PDK4) using HepaRG (AID 2283525). Conditions: mRNA level, 48 h; actives raise or lower the signal. The essentials:
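Readout is qRT-PCR of PDK4 transcript, normalized to three housekeeping genes, with bidirectional fitting against 0.5% DMSO vehicle. Differentiated HepaRG cells were treated 48 h in serum-free induction medium, duplicate wells, eight-point half-log series topping at 100 uM.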

Read-out in assay [2]: NAD(P)H dehydrogenase [quinone] 1 (NQO1), NQO1 (gene 1728)
Kind of assay: LTEA_HepaRG_NQO1: Life Technologies and Expression Analysis (LTEA) Assay for NAD(P)H dehydrogenase [quinone] 1 (NQO1) using HepaRG (AID 2283526). Conditions: mRNA level, 48 h; actives raise or lower the signal. Summed up:
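Transcript induction or suppression is quantified by qRT-PCR in human HepaRG liver cells dosed for 48 hours. Eight half-log concentrations topping at 100 uM are used, with 0.5% DMSO as vehicle and baseline.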

Read-out in assay [3]: succinate dehydrogenase complex iron sulfur subunit B (SDHB), SDHB (gene 6390)
Kind of assay: LTEA_HepaRG_SDHB: Life Technologies and Expression Analysis (LTEA) Assay for succinate dehydrogenase complex iron sulfur subunit B (SDHB) using HepaRG (AID 2283528). Conditions: mRNA level, 48 h; actives raise or lower the signal. The essentials:
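Readout is SDHB transcript level by qRT-PCR, normalised to three housekeeping genes and fitted bidirectionally against 0.5% DMSO vehicle. Human HepaRG cells were treated for 48 h at up to 100 uM.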

Read-out in assay [4]: Signal transducer and activator of transcription 3 (Homo sapiens) (UniProt P40763)
Kind of assay: LTEA_HepaRG_STAT3: Life Technologies and Expression Analysis (LTEA) Assay for Signal transducer and activator of transcription (STAT3) using HepaRG (AID 2283529). Conditions: mRNA level, 48 h; actives raise or lower the signal. Summed up:
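STAT3 transcript quantified by qRT-PCR against three housekeeping genes (ACTB, GAPDH, POLR2A), fitted both directions relative to DMSO. HepaRG cultures exposed 48 h to eight half-log concentrations, top 100 uM, 0.5% DMSO, serum-free induction medium.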

Read-out in assay [5]: solute carrier (SLCO1B1), SLCO1B1 (gene 10599)
Kind of assay: LTEA_HepaRG_SLCO1B1: Life Technologies and Expression Analysis (LTEA) Assay for solute carrier (SLCO1B1) using HepaRG (AID 2283530). To be noted: mRNA level, 48 h; actives raise or lower the signal. Summed up:
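Human HepaRG cultures treated for 48 h with an eight-concentration half-log series topping at 100 uM; SLCO1B1 measured by qRT-PCR and fitted bidirectionally relative to DMSO.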

Read-out in assay [6]: sulfotransferase 2A1 (SULT2A1), SULT2A1 (gene 6822)
Kind of assay: LTEA_HepaRG_SULT2A1: Life Technologies and Expression Analysis (LTEA) Assay for sulfotransferase 2A1 (SULT2A1) using HepaRG (AID 2283531). To be noted: mRNA level, 48 h; actives raise or lower the signal. Summed up:
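Gene-expression endpoint in a human liver cell line: SULT2A1 mRNA change after 48 h chemical treatment, curves fitted in both directions relative to 0.5% DMSO vehicle. Concentrations spanned eight half-log steps from 100 uM.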

Read-out in assay [7]: Transforming Growth Factor (TGFA), TGFA (gene 7039)
Kind of assay: LTEA_HepaRG_TGFA: Life Technologies and Expression Analysis (LTEA) Assay for Transforming Growth Factor (TGFA) using HepaRG (AID 2283532). To be noted: mRNA level, 48 h; actives raise or lower the signal. Summed up: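 TGFA transcript quantified by qRT-PCR (Fluidigm arrays) against three housekeeping genes, after 48 hours chemical treatment of HepaRG cells. Top concentration 100 uM with half-log dilutions, 8 points, duplicates, 0.5% DMSO.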

Read-out in assay [8]: Transforming Growth Factor (TGFB1), TGFB1 (gene 7040)
Kind of assay: LTEA_HepaRG_TGFB1: Life Technologies and Expression Analysis (LTEA) Assay for Transforming Growth Factor (TGFB1) Transporter using HepaRG (AID 2283533). Conditions: mRNA level, 48 h; actives raise or lower the signal. The essentials:
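Eight-point concentration-response (max 100 uM, half-log) in HepaRG under serum-free induction conditions, 48 h. TGFB1 mRNA by qRT-PCR, housekeeping-normalized.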

Read-out in assay [9]: TIMP1, TIMP1 (gene 7076)
Kind of assay: LTEA_HepaRG_TIMP1: Life Technologies and Expression Analysis (LTEA) Assay for TIMP1 using HepaRG (AID 2283534).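 Also: TaqMan qRT-PCR signal normalized to ACTB GAPDH and POLR2A housekeeping genes.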 Conditions: mRNA level, 48 h; actives raise or lower the signal. The essentials: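 TIMP1 induction or repression in HepaRG cells after 48 h chemical exposure (eight concentrations, highest 100 uM), assessed by normalized qRT-PCR with bidirectional fitting to DMSO controls.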

Read-out in assay [10]: Tumor necrosis factor receptor 1 (TNFRSF1A), TNFRSF1A (gene 7132)
Kind of assay: LTEA_HepaRG_TNFRSF1A: Life Technologies and Expression Analysis (LTEA) Assay for Tumor necrosis factor receptor 1 (TNFRSF1A) using HepaRG (AID 2283535). Conditions: mRNA level, 48 h; actives raise or lower the signal. The essentials:
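Assay uses 48 h chemical treatment of differentiated HepaRG monolayers, tested in duplicate at eight concentrations from 100 uM downward in 0.5% DMSO. mRNA is normalized to ACTB, GAPDH and POLR2A, with induction or suppression fitted relative to vehicle.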

Read-out in assay [11]: Thyroid Hormone Responsive (THRSP), THRSP (gene 7069)
Kind of assay: LTEA_HepaRG_THRSP: Life Technologies and Expression Analysis (LTEA) Assay for Thyroid Hormone Responsive (THRSP) using HepaRG (AID 2283536). To be noted: mRNA level, 48 h; actives raise or lower the signal. The essentials: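 THRSP transcript quantified by Fluidigm qRT-PCR against three housekeeping genes after 48 h chemical exposure of HepaRG cells in serum-free induction medium; eight-point half-log series, top 100 uM, 0.5% DMSO vehicle, duplicate wells.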

Read-out in assay [12]: Cellular tumor antigen p53 (Homo sapiens) (UniProt P04637)
Kind of assay: LTEA_HepaRG_TP53: Life Technologies and Expression Analysis (LTEA) Assay for Tumor Protein P53 (TP53) using HepaRG (AID 2283537). Conditions: mRNA level, 48 h; actives raise or lower the signal. The essentials:
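Read-out is TP53 transcript level by microfluidic qRT-PCR, normalised to three housekeeping genes and fitted bidirectionally against DMSO. Human HepaRG cells received compounds for 48 h, highest concentration 100 uM.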

Read-out in assay [13]: UDP glucuronosyltransferase (UGT1A1), UGT1A1 (gene 54658)
Kind of assay: LTEA_HepaRG_UGT1A1: Life Technologies and Expression Analysis (LTEA) Assay for UDP glucuronosyltransferase (UGT1A1) using HepaRG (AID 2283538). Conditions: mRNA level, 48 h; actives raise or lower the signal. Summed up: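 Cells are plated, cultured 48 h, switched to serum-free induction medium, then dosed 48 h at eight concentrations (max 100 uM, 0.5% DMSO). RNA is isolated and UGT1A1 expression measured by qRT-PCR; changes versus DMSO are fitted in both directions.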

Read-out in assay [14]: UDP glucuronosyltransferase (UGT1A6), UGT1A6 (gene 54578)
Kind of assay: LTEA_HepaRG_UGT1A6: Life Technologies and Expression Analysis (LTEA) Assay for UDP glucuronosyltransferase (UGT1A6) using HepaRG (AID 2283539). To be noted: mRNA level, 48 h; actives raise or lower the signal. Summed up:
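Measures mRNA change in HepaRG hepatic cells exposed 48 h to chemicals (eight-point, maximum 100 uM, 0.5% DMSO vehicle) in serum-free induction medium. Expression normalized to endogenous controls; DMSO served as negative control and baseline.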

Read-out in assay [15]: X-box binding protein 1 (XBP1), XBP1 (gene 7494)
Kind of assay: LTEA_HepaRG_XBP1: Life Technologies and Expression Analysis (LTEA) Assay for X-box binding protein 1 (XBP1) using HepaRG (AID 2283540). To be noted: mRNA level, 48 h; actives raise or lower the signal. The essentials:
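Eight concentrations (half-log, highest 100 uM, 0.5% DMSO) tested in duplicate on HepaRG cells over 48 h in serum-free induction medium; qRT-PCR of XBP1 normalised to ACTB, GAPDH, POLR2A.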

Assay [16] can be described thus: LTEA_HepaRG_LDH_cytotoxicity: Cytotoxicity Assessment in the Life Technologies and Expression Analysis (LTEA) Assay (AID 2283563; active = hit-call score of the fitted dose curve at least 0.9, where 1 is the maximum). The essentials:
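Spent-medium LDH after 48 h chemical exposure of HepaRG cells in serum-free induction medium; eight concentrations, half-log dilutions from 100 uM, duplicate wells, fitted upward relative to 0.5% DMSO.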

Assay [17] in a line: ATG_XTT_Cytotoxicity: Cytotoxicity Assessment in the Attagene TRANS-FACTORIAL HepG2 Assay (AID 2283584; active = hit-call score of the fitted dose curve at least 0.9, where 1 is the maximum). The essentials: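 24 h chemical exposure of reporter-transfected HepG2; XTT signal loss vs DMSO indicates cytotoxicity.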
The target of assay [18] is Cellular tumor antigen p53 (Homo sapiens) (UniProt P04637). Kind of assay: TOX21_p53_BLA_p2_ratio: Tox21 HCT-116 p53 Agonism Beta-lactamase Assay, Ratio, Phase 2 (AID 2283592; active = hit-call score of the fitted dose curve at least 0.9, where 1 is the maximum). Summed up:
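DMSO-normalized, positive-direction endpoint derived from the 460 nm/530 nm FRET ratio in HCT116 p53 beta-lactamase reporter cells exposed 16 h at 37C and loaded with CCF4-AM for 2 h.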

A short description of assay [19]: TOX21_p53_BLA_p2_viability: Viability Assessment in the Tox21 HCT-116 p53 Agonism Beta-lactamase Assay, Phase 2 (AID 2283591; active = hit-call score of the fitted dose curve at least 0.9, where 1 is the maximum;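 also: compound exposure lasted 16 h at 37 °C; actives lower the ATP signal meaning cytotoxicity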). The essentials: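 Cytotoxicity readout: CellTiter-Glo ATP luminescence, 30 min at room temperature, after the beta-lactamase read. Cells were HCT116 exposed 16 h at 37C to compounds pin-transferred at 217-fold dilution from DMSO stocks.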

For orientation: AC50 means the concentration giving half of the maximal activity seen.

The structures appear in SMILES notation. Results filed as inconclusive are left out. Activity calls are given as the source filed them. The calls were made as follows, unless noted: active = hit-call score of the fitted dose curve at least 0.9, where 1 is the maximum; inactive = score below 0.9.

Sequence of Signal transducer and activator of transcription 3 (Homo sapiens) (P40763 whole entry, looked up): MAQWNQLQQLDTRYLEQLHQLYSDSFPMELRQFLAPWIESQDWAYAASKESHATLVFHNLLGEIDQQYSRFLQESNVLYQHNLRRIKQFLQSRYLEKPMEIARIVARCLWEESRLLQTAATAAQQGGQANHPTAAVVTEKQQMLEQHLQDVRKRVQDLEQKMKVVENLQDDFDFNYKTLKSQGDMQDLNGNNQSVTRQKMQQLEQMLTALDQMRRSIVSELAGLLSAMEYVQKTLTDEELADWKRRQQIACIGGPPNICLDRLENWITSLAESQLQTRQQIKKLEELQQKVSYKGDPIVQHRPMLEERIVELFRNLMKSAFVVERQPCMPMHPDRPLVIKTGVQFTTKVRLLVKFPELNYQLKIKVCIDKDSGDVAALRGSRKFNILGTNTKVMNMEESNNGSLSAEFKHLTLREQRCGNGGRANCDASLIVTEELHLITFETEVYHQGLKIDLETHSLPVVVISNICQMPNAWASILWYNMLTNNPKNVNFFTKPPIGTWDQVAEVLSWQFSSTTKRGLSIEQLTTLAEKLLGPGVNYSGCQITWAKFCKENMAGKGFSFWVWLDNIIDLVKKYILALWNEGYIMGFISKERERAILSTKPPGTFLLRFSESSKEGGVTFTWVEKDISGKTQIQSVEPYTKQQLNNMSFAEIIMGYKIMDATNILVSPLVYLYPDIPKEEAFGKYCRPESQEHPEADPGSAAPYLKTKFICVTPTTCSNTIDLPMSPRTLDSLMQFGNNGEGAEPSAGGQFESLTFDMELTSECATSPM
Sequence of Cellular tumor antigen p53 (Homo sapiens) (P04637 whole entry, looked up): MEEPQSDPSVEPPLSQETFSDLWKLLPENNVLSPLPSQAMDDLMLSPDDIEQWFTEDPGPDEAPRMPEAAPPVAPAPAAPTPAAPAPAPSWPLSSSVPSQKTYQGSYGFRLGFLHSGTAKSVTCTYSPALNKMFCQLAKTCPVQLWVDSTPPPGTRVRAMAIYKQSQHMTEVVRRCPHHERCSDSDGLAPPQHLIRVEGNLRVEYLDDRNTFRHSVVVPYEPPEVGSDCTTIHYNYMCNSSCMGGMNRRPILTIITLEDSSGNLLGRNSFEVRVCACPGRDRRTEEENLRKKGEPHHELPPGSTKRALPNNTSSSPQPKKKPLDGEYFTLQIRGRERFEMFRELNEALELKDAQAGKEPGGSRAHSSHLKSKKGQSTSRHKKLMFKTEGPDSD

For the compound `COCC(C)O` (centres undefined), the result in assay [1], in assay [2], in assay [3], in [4], in [5] and in assay [6] was inactive. The call in assay [7], in assay [8], in assay [9], in assay [10], in assay [11] and in [12] was inactive. Besides, the compound was classed as inactive in assay [13], in assay [14], in assay [15], in assay [16], in assay [17] and in [18].
As for `CC(O)C(=O)O` (centres undefined), the compound was called inactive in assay [17] and in assay [18].
As for `c1ccc2c(c1)ccc1ccccc12`, the outcome in assay [1], in assay [2], in assay [3], in assay [4], in assay [5] and in [6] was inactive. In addition, the outcome in [7], in [8], in assay [9], in [10], in assay [11] and in assay [12] was inactive. The call in assay [14], in [15], in assay [16], in [17], in assay [19] and in assay [18] was inactive. In addition, the concentration at half-maximal activity (AC50) in assay [13] was 7.77 µM (active).
Regarding `CCCCCCCCOC(=O)CCCCCCCCC(=O)OCCCCCCCC`, the compound was classed as inactive in [1], in [2], in assay [3], in assay [4], in [5] and in assay [6]. The result in [7], in assay [8], in assay [9], in assay [10], in assay [11] and in [12] was inactive. In addition, the compound was classed as inactive in [13], in [14], in [15], in assay [16], in [17] and in [18].
As for `CCCCCCCC(=O)O`, the compound was called inactive in assay [1], in assay [2], in assay [3], in [4], in [5] and in assay [6]. The compound was called inactive in assay [7], in [8], in [9], in assay [10], in assay [11] and in [12]. For the same compound, the compound was called inactive in [13], in [14], in [15], in [16], in [17] and in assay [19]. Besides, in assay [18], the result was inactive.
For the compound `C[C@@H]1C[C@H]2[C@@H]3CCC4=CC(=O)C=C[C@]4(C)[C@@]3(F)[C@@H](O)C[C@]2(C)[C@@]1(O)C(=O)COP(=O)(O)O`, the compound was called inactive in assay [1], in assay [2], in [3], in assay [4], in assay [5] and in assay [6]. Moreover, the call in assay [7], in assay [8], in assay [9], in assay [10], in [11] and in assay [12] was inactive. Further, the compound was classed as inactive in assay [13], in assay [14], in assay [15], in assay [16], in [17] and in assay [18].

(Values after PubChem BioAssay (EPA / NIEHS).)
